Shown are actives, neighbours in structure and some others; about 31% of the full set was active somewhere.
CYP2C19 activ = activators of human cytochrome P450 2C19 | P33261 | recombinant CYP2C19, luciferin-H EGE luminescence; active compounds read high; 0 = fully inhibited enzyme, 1 = untreated enzyme | activation factor at 5 µM | 96,000 tested, under 10 active;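 active means activation factor of at least 2 at 5 µM in the primary screen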;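 further: 0 = wells with 2.5 mM tranylcypromine and 1 = vehicle-only wells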
CYP2C9 activ = CYP2C9 (human) activation. recombinant CYP2C9, luciferin-H conversion, luminescence; active compounds read high; factor 1 = untreated enzyme, 0 = blocked. activation factor at 5 µM. actives 1.4% (n = 96,000). P11712;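 active means activation factor of 2 or more for CYP2C9 at a 5 µM dose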;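 further: 0 = sulfaphenazole-blocked wells and 1 = vehicle-only wells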
Target sequence (P11712 whole entry, looked up): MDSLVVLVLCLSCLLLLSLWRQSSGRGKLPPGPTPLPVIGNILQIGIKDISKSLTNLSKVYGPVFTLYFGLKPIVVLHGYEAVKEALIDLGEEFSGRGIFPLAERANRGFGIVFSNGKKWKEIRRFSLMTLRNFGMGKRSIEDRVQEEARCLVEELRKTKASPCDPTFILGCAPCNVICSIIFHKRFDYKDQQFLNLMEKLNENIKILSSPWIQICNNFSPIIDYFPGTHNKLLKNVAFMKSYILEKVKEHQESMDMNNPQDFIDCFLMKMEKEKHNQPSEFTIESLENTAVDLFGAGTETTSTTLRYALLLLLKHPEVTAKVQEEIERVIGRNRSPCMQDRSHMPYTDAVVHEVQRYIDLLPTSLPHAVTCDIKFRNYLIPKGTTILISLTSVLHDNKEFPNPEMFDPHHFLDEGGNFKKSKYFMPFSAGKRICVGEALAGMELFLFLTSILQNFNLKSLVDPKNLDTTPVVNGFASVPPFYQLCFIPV
CYP2C9 inhib = human CYP2C9 inhibition. CYP2C9 Supersomes, luciferin-H conversion, luminescence. inhibition, % at 5 µM. AID 777. actives 20% (n = 96,000);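 active means blocking of liver enzyme CYP2C9 beyond about 50% at 5 µM, limit read from the data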
CYP2C19 inhib = blocks human cytochrome P450 2C19. P33261. inhibition, % at 5 µM. actives 21% (n = 96,000). CYP2C19 Supersomes, luciferin-H EGE luminescence, 30 min;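 active means CYP2C19 inhibition above a set limit at 5 µM in the primary screen, cut at about 50% in these data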;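 further: plate controls were negative control wells for no effect and 2.5 mM tranylcypromine positive control for full effect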
* hit, by the source's call.

SMILES | CYP2C19 activ | CYP2C9 activ | CYP2C9 inhib | CYP2C19 inhib
O=C(COc1ccccc1Cl)c1ccc2c(c1)CCCC2 | 1 | 1.9 | -93 | 0
CC1CCN(Cc2ccc(NC(=O)CC3Oc4ccccc4NC3=O)cc2)CC1 (stereo not drawn) | 1.1 | 1 | 3 | -9
Cc1ccc(N=C(c2cccs2)N2CCOCC2)cc1 | 0.3 | 0.8 | 16 | 73*
O=C(CCCn1c(=S)[nH]c2cc3c(cc2c1=O)OCO3)N1CCN(c2ccccc2)CC1 | 0.8 | 0.2 | 80* | 21
COc1ccc(C(=O)NCCSCc2ccccc2C)cc1 | 0.4 | 0.5 | 52* | 55*
COCCn1cc(C(=O)c2ccccc2OCC(=O)Nc2cc(C)on2)cc(C#N)c1=O | 0.7 | 0.6 | 42 | 32
O=C(CNS(=O)(=O)c1cccc2nonc12)NCc1ccc(F)cc1 | 0.5 | 0.5 | 49 | 53*
COC(=O)Cc1cc(=O)n2[nH]c(SC)nc2n1 | 0.8 | 0.4 | 64* | 22
CCOC(=O)c1c(C)nc2sc3c(=O)n(-c4ccc(C(C)=O)cc4)cnc3c2c1-c1ccc(OC)cc1 | 0.3 | 0.2 | 76* | 70*
O=C(c1ccccc1F)N1CCN(c2ccccc2F)CC1 | 0.3 | 0.7 | 32 | 68*
CN(CC(=O)N1CCN(c2ccccc2F)CC1)S(=O)(=O)c1cnc[nH]1 | 0 | 0 | 100* | 99*
CNC(=S)NCCc1ccc(OC)c(OC)c1 | 0.4 | 1 | 3 | 56*
CCCc1[nH][nH]c(=O)c1C(c1cccc(Cl)c1)C(C#N)C#N (stereo not drawn) | 0.3 | 0.3 | 75* | 75*
Clc1cc(Br)ccc1OCCn1ccnc1 | 0 | 0.1 | 93* | 96*
Cc1ccc(C2CC(c3ccc(C)cc3)n3nc(N)nc3N2)cc1 (stereo not drawn) | 0.5 | 0.6 | 42 | 47
CCOC(=O)C(CSCC(=O)c1ccc(Cl)cc1)NC(=O)OC(C)(C)C (stereo not drawn) | 0.4 | 0.7 | 28 | 60*
COc1ccc(C2(C(=O)N3CCOCC3)CCOCC2)cc1OC | 1 | 1.1 | -9 | 2
COc1ccc(CNC(=O)C(c2ccncc2)N(C(=O)Cc2cccs2)c2ccc(C)cc2)cc1 (stereo not drawn) | 0.3 | 0.3 | 69* | 67*
CN(C)S(=O)(=O)N1CCN(c2cccc(Cl)c2)CC1 | 0.6 | 0.8 | 19 | 38
Cc1cc(C)c(NC(=O)CSc2nc(COc3ccccc3)nc3ccccc23)c(C)c1 | 0.5 | 0.1 | 85* | 46
O=C(NCCCN1CCCC1=O)c1cc(=O)c2ccccc2o1 | 1 | 1 | -1 | 5
Cn1c(SCc2cccc(C(F)(F)F)c2)nnc1-c1ccco1 | 0.3 | 0.9 | 14 | 72*
C=CCn1c(Cc2cccs2)nnc1SCC(=O)c1cccc(Br)c1 | 0.4 | 0.7 | 34 | 62*
COc1cc(Cl)c(S(=O)(=O)N2CCOCC2)cc1Cl | 0.7 | 2.7* | -170 | 29
COc1cccc2cc(NC(=O)C3CCCCC3)c(=O)oc12 | 1 | 2.4* | -138 | 4
SMILES | CYP2C19 activ | CYP2C9 activ | CYP2C9 inhib | CYP2C19 inhib
Cc1ccc(SCCNC(=O)c2ccccc2)cc1 | 0.6 | 0.8 | 23 | 37
CCOn1c(=O)c(-c2ccc(OC)cc2)[n+]([O-])c2ccccc21 | 0.9 | 0.8 | 19 | 8
CCOC(=O)N1CCC(NC(=O)c2csc3c2CCCC3)CC1 | 0.9 | 1.3 | -29 | 14
O=C(Nc1nc2ccc(S(=O)(=O)N3CCCC3)cc2s1)C1CCCCC1 | 1 | 0.4 | 64* | 4
Cc1cccc(N(CC(=O)N2CCCC2)S(=O)(=O)c2ccccc2)c1C | 1 | 1.2 | -16 | 0
O=C(O)CCC(=O)Nc1ccc(Br)cn1 | 0.5 | 1 | 2 | 50*
O=C(Nc1ccc2c(c1)OCO2)c1c(F)c(F)c(F)c(F)c1F | 0.6 | 1 | 0 | 38
CCOC(=O)CC(=O)CSc1nc(N)c(C#N)c(-c2ccc(F)cc2)c1C#N | 0.4 | 0.5 | 53* | 62*
Cc1cc(C(F)F)n2ncc(C(=O)NCc3ccccc3)c2n1 | 0.4 | 1.1 | -10 | 60*
O=C(CC1Oc2ccccc2NC1=O)NCc1ccc(Cl)cc1 (stereo not drawn) | 0.9 | 1.4 | -44 | 10
O/C(=C\Sc1nnc(Cc2ccccc2)o1)c1ccc(Br)cc1 | 0.2 | 0.1 | 93* | 79*
COC(=O)c1ccc(NC(=O)C2CC(=O)N(c3cc(C)ccc3C)C2)cc1 (stereo not drawn) | 0.9 | 1.2 | -20 | 8
CCOC(=O)c1cnc(SCc2cccc(C)c2)nc1N | 0.8 | 1.7 | -70 | 18
COc1cc2ncnc(NCc3ccccc3C)c2cc1OC | 0.7 | 0.8 | 22 | 33
CCOC(=O)N1CCC(NC(=O)c2ccc(CS(=O)(=O)c3c(Cl)cccc3Cl)o2)CC1 | 1.1 | 0.3 | 66* | -7
O=C(CN1CCN(c2ccccn2)CC1)NCCc1ccccc1 | 0.9 | 0.6 | 36 | 12

Screening results: PubChem BioAssay, Sanford-Burnham Center for Chemical Genomics
